# Source: PubChem BioAssay
# The list is not random: actives were taken first. Their share in the collection is about 2.4%.
# TLR4 MyD88 comp: inhibitors of TLR4-MyD88 association in cells, primary screen, cell-based, HeLa CL3-4, BLA complementation, FRET ratio; HeLa CL3-4 TLR4/MyD88 BLA complementation; hit rate 0.18% among 200,000; Toll-like receptor 4 (Homo sapiens) + Myeloid differentiation primary response protein …; inhibition, % at 8.4 µM; AID 861, 2007; in the data active = inhibition above about 25%;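 also: 0% = vehicle and 100% = reference inhibitor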
# CRFBP-R2 block: antagonists of CRF-BP/CRF-R2 complex, primary screen, cell-based, HEK293, calcium dye fluorescence, uHTS; hit rate 0.59% among 350,000; CRF-induced calcium fluorescence; inhibition, % at 11.8 µM;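 active = inhibition of the ligand-induced calcium signal above about 50% at the single tested concentration, limit read from the data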
# NOD2-RIPK2 inh: NOD2-RIPK2 binding disruptors in cells, primary screen, fluorescence, CHO cells, BLA complementation; inhibition, % at 4.98 µM; hit rate 0.38% among 360,000; CCF4 ratio; Receptor-interacting serine/threonine-protein kinase 2 (Homo sapiens), O43353; in the data active = inhibition above about 21%;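 also: 0% = vehicle only and 100% = reference blocker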
# m5-HT2A agonist: mouse Htr2a agonists via beta-arrestin recruitment, primary screen, cell-based, luminescence | 5-hydroxytryptamine receptor 2A (Mus musculus), P35363 | AID 624169, 2012 | activation, % at 7.6 µM | hit rate 0.66% among 360,000 | CHO-K1 mHTR2A beta-arrestin complementation; percent of 30 µM serotonin response;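 active = activation above a run cutoff, the mean activation of all tested compounds plus 3 SD, cut at about 14% in these data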;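 also: 0% = plate median of compound wells and 100% = 30 µM serotonin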
# TLR9-MyD88 block: inhibitors of TLR9-MyD88 association in cells, primary screen, cell-based, CHO, BLA complementation, fluorescence; CCF4 FRET ratio; inhibition, % at 4.98 µM; hit rate 0.21% among 340,000;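 active = inhibition above the mean over all tested compounds plus 3 SD, cut at about 21% in these data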;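 also: 0% = DMSO only wells and 100% = clavulanate BLA inhibitor control wells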
# ABHD5 PLIN5 PPI: ABHD5-PLIN5 interaction inhibitors, primary screen, cell lysate, split luciferase complementation, luminescence | Perilipin-5 (Homo sapiens) + 1-acylglycerol-3-phosphate O-acyltransferase ABHD5 (Homo … | Split G. princeps luciferase complementation, 4 h | inhibition, % at 4 µM | hit rate 0.78% among 360,000 | AID 602281, 2012;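 active = inhibition above the mean inhibition across every tested compound plus 3 SD, cut at about 22% in these data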;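 also: 0% = DMSO only wells and the 100% control is not disclosed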
# Target sequence (Q00G26 whole entry, looked up): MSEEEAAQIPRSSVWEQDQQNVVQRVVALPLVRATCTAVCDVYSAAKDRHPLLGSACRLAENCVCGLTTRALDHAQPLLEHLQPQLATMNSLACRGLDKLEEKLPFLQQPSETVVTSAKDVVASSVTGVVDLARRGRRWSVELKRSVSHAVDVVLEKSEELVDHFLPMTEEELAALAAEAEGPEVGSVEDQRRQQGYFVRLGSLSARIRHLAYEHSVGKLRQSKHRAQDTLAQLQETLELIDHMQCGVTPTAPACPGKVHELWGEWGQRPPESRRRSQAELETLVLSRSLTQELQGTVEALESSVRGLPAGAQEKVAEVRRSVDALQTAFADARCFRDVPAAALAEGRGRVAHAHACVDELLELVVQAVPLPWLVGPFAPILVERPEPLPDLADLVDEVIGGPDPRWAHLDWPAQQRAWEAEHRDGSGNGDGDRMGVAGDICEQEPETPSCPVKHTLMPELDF
# Target sequence (Q8WTS1 whole entry, looked up): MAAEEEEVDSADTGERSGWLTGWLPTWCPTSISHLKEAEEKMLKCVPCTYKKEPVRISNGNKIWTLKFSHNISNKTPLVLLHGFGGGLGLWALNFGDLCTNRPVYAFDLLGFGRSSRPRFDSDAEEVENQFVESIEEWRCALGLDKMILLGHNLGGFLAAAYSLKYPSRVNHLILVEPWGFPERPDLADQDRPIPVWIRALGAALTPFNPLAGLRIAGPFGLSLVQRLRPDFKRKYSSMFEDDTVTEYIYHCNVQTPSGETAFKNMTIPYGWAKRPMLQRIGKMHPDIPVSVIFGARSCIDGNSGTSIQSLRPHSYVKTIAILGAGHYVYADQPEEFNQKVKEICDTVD
# NOD2-RIPK2 conf: NOD2-RIPK2 binding disruptors, retest, confirmation, fluorescence, CHO cells, BLA complementation, triplicate; shares compounds with NOD2-RIPK2 inh; CCF4 FRET; inhibition, % at 4.98 µM; hit rate 70% among 1,200; AID 624370, 2012;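 active = mean inhibition across replicates above a set limit taken from the earlier primary screen, cut at about 21% in these data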;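 also: 0% = DMSO-only wells and the high end = clavulanate BLA-blocked wells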
# NOD2 BLA counter: counter-screen for NOD2-RIPK2 interaction inhibitors: BLA reporter. shares compounds with NOD2-RIPK2 inh. CHO BLA reporter, CCF4 FRET ratio, counterscreen. inhibition, % at 4.98 µM. hit rate 57% among 1,200. AID 624371;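 active = mean inhibition above the low-control mean inhibition plus three low-control SD, cut at about 11% in these data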;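 also: 0% = DMSO only wells and 100% = clavulanate high control wells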
# * = called active by the depositor; nt = not tested or not shown.
SMILES,TLR4 MyD88 comp,CRFBP-R2 block,NOD2-RIPK2 inh,m5-HT2A agonist,TLR9-MyD88 block,ABHD5 PLIN5 PPI,NOD2-RIPK2 conf,NOD2 BLA counter
CCN(CC)S(=O)(=O)c1ccc(N/N=C/c2ccc(O)cc2)nc1,-6,-24,40*,-4,-8,0,2,3
Nc1c(C(=O)Nc2ccc(Br)cc2)sc2nc(-c3ccco3)ccc12,23,-13,26*,2,36*,0,67*,66*
COc1ccc(C2=Nc3ccccc3N(C(=O)c3ccncc3)C2C(=O)NC(C)(C)C)cc1 (stereo not given),nt,nt,-13,-7,nt,-5,nt,nt
O=C(Cc1csc(Nc2nc(=S)[nH]c3ccccc23)n1)NCCCN1CCN(c2ccccc2F)CC1,6,-16,47*,-2,20,5,46*,54*
COc1ccc(CCN2C(=O)C=CC2=O)cc1OC,nt,-13,43*,-6,7,53*,51*,12*
CN(C)C1CN(Cc2cn(Cc3ccc(C(F)(F)F)cc3)nn2)S(=O)(=O)C1 (stereo not given),nt,nt,-9,1,nt,-1,nt,nt
CCc1cc2c(=O)n(Cc3ccco3)c(SCC(=O)NCC3CCCO3)nc2s1 (stereo not given),nt,-10,-3,-6,2,8,nt,nt
CCCN1C(=O)/C(=C/c2ccc(C)s2)SC1=Nc1ccc(OC)cc1,-2,-15,2,9,4,-1,nt,nt
Cc1cccc(N/C=C/C(=O)c2ccc(Cl)cc2)c1,nt,20,-2,2,0,-6,nt,nt
Cc1c2cnn(CC(=O)Nc3c(F)c(F)cc(F)c3F)c(=O)c2c(C)n1Cc1ccccc1F,17,-3,24*,-3,-4,1,10,-1
CC(C)(C)c1nc2c(C#N)c(-c3ccc(Cl)cc3)ccn2n1,1,-13,24*,-6,2,-1,2,-2
COc1ccc(C(C(=O)NC(C)(C)C)n2c(=O)c(-c3cc4ccccc4[nH]3)nc3ccccc32)cc1 (stereo not given),nt,nt,41*,1,nt,-2,40*,64*
Oc1c(CN2CCOCC2)cc(CN2CCOCC2)cc1CN1CCOCC1,nt,-3,-8,-2,1,5,nt,nt
Cc1ccccc1NC(=S)NCc1ccc2c(c1)OCO2,10,26,39*,-5,8,-5,-2,-3
COc1ccc(C2=Nc3ccccc3N(C(=O)c3ccc(C)cc3)C2C(=O)Nc2c(C)cccc2C)cc1 (stereo not given),nt,nt,-2,-5,nt,-5,nt,nt
CCCCn1c(SCC(=O)NCc2ccco2)nnc1-c1ccco1,-4,7,-1,0,1,3,nt,nt
O=C(NN=Cc1c(O)ccc2ccccc12)c1ccncc1,nt,-102,28*,-8,19,4,27*,21*
Cc1ccc(C2C=C(c3ccccc3)Nc3nc(N4C(=O)CCC4=O)nn32)cc1 (stereo not given),23,-1,45*,1,nt,-3,33*,35*
CCOC(=O)C1=C(N)n2c(s/c(=C\c3cccs3)c2=O)=C(C(=O)OCC)C1c1cccs1 (stereo not given),-3,-6,27*,10,1,7,11,4
Clc1nc2c(-c3ccccc3)nnn2c2ccccc12,nt,1,24*,7,20,3,80*,62*
CN1C=CC(=O)[C@@H](OC(=O)Nc2ccc(Br)cc2)[C@H]1c1ccccc1Br,nt,2,23*,-6,-4,-2,-2,-6
C[C@H](CO)N1C[C@H](C)[C@@H](CN(C)C(=O)Nc2ccccc2)Oc2ncc(-c3ccc(C#N)cc3)cc2C1=O,nt,9,-2,4,18,5,nt,nt
O=C1C(=Cc2ccc(Cl)cc2)CCc2ccccc21,nt,nt,7,-5,nt,10,nt,nt
O=C1NC[C@H](CCCCN2CCN(CCc3ccc(O)cc3)C(=O)C2=O)N(CCc2ccc(O)cc2)C1=O,nt,nt,-10,-3,nt,0,nt,nt
COc1cc(N2CCCC2)c(OC)cc1/C=C(/C#N)c1cccc(F)c1,13,-90,-1,2,-7,-1,nt,nt
SMILES,TLR4 MyD88 comp,CRFBP-R2 block,NOD2-RIPK2 inh,m5-HT2A agonist,TLR9-MyD88 block,ABHD5 PLIN5 PPI,NOD2-RIPK2 conf,NOD2 BLA counter
Cc1ccc(-c2nnn(CC(=O)Nc3ccccc3N3CCOCC3)n2)cc1,-1,-32,21*,9,-6,-5,-3,2
COc1ccc(C)c2sc(N(CCCN(C)C)C(=O)c3ccc(S(=O)(=O)N4CCc5ccccc5C4)cc3)nc12,nt,-19,24*,-3,11,17,44*,16*
O=C(Nc1cc(Br)ccc1O)C1CC(c2c(F)cccc2Cl)=NO1 (stereo not given),nt,-6,22*,1,2,-2,0,-3
CC1(C(=O)Nc2ccc(Cl)c(Cl)c2)CCN1C(=O)CCC1CCCC1 (stereo not given),nt,nt,4,1,nt,-6,nt,nt
O=C(C[n+]1ccccc1)c1ccc(NC(=O)c2ccccc2)cc1,15,8,35*,-1,0,2,-1,-7
C[C@]12CC[C@H](O)CC1=CCC1C2CC[C@@]2(C)C1CC[C@@H]2NCc1ccccc1 (stereo not given in full),nt,-35,-7,6,-10,5,nt,nt
CC1(C)Cc2c(sc3nc(-c4cc5ccccc5o4)n(N)c(=O)c23)CO1,-13,-15,23*,6,2,-4,-1,-4
